Laboratory results taken from the supplement of paper PMC8975748.
Counter-ions that a name gives are not always drawn.

Tested on: Saccharomyces cerevisiae BY4741 SeMeCo community
Assay: z-score of subpopulation abundance vs DMSO median, subpopulation auxotrophic for LU; higher = larger share of this subpopulation than in DMSO controls
Settings: 10 µM; 24 h; SM minimal medium; subpopulation (auxotrophy): LU
Method: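 Fluorescent four-plasmid SeMeCo (self-establishing metabolically cooperating S. cerevisiae BY4741 community; plasmids pH-mRuby2, pL-mWasabi, pU-eCFP, pM-TagRFP657) was grown 24 h in minimal SM medium with each Selleck FDA-approved drug at 10 µM in 384-well plates. Cells were fixed and imaged by high-content confocal microscopy. For each auxotrophic subpopulation (and the prototroph), a z-score gives the deviation from the DMSO vehicle-control population median.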

Structure (SMILES) | z-score of subpopulation abundance
CCOC(=O)C1=C(C)NC(C)=C(C(=O)OC)C1c1cccc(Cl)c1Cl (stereo not given) [Felodipine] | -6.85
C#CCN[C@@H]1CCc2ccccc21 [Rasagiline] | 0.78
Cc1ccc(S(=O)(=O)NC(=O)NN2CC3CCCC3C2)cc1 (stereo not given) [Gliclazide] | -0.08
Cc1noc(NS(=O)(=O)c2ccc(N)cc2)c1C [Sulfisoxazole] | 1.45
C[C@]12CC[C@@H]3c4ccc(OS(=O)(=O)O)cc4CC[C@H]3[C@@H]1CCC2=O [Estropipate] | -0.6
COC1C(O)CC(=O)OC(C)CC=CC=CC(OC2CCC(N(C)C)C(C)O2)C(C)CC(CC=O)C1OC1OC(C)C(OC2CC(C)(O)C(O)C(C)O2)C(N(C)C)C1O (stereo not given) [Spiramycin] | -0.46
CCOC(=O)C1=C(COCCN)NC(C)=C(C(=O)OC)C1c1ccccc1Cl (stereo not given) [Amlodipine] | -7.07
O=C(c1ccc(OCCN2CCCCC2)cc1)c1c(-c2ccc(O)cc2)sc2cc(O)ccc12 [Raloxifene HCl] | -1.4
Cc1nc2n(c(=O)c1CCN1CCC(c3noc4cc(F)ccc34)CC1)CCCC2 [Risperidone] | 0.52
Cc1ccc(Cl)c(Nc2ccccc2C(=O)O)c1Cl [Meclofenamate Sodium] | -0.57
CC[C@H](c1ccc(O)cc1)[C@@H](CC)c1ccc(O)cc1 [Hexestrol] | -1.49
CC(=O)OCC[N+](C)(C)C [Acetylcholine iodide] | -0.57
CONC(=O)Nc1ccc(-c2sc3c(c2CN(C)C)c(=O)n(-c2ccc(OC)nn2)c(=O)n3Cc2c(F)cccc2F)cc1 [Relugolix] | -0.09
CCN1CCN(C(=O)N[C@@H](C(=O)N[C@@H]2C(=O)N3C(C(=O)O)=C(CSc4nnnn4C)CS[C@H]23)c2ccc(O)cc2)C(=O)C1=O [Cefoperazone] | -0.39
COc1cc([C@@H]2c3cc4c(cc3[C@@H](O[C@@H]3O[C@@H]5CO[C@@H](C)O[C@H]5[C@H](O)[C@H]3O)[C@H]3COC(=O)[C@H]23)OCO4)cc(OC)c1O [Etoposide] | 0.39
O=C(O)Cc1ccccc1Nc1c(Cl)cccc1Cl [Diclofenac Diethylamine] | -0.75
NC(=O)[C@@H]1CC[C@@H]2CN1C(=O)N2OS(=O)(=O)O [Avibactam sodium] | 1.12
O=C1CC2(CCCC2)CC(=O)N1CCCCN1CCN(c2ncccn2)CC1 [Buspirone HCl] | 1.78
CC(C)[C@H](N)C(=O)OCCOCn1cnc2c(=O)nc(N)[nH]c21 [Valaciclovir HCl] | -0.13
N#Cc1ccc(Oc2ccc3c(c2)COB3O)cc1 [Crisaborole (AN2728)] | 4.21

Structure (SMILES) | z-score of subpopulation abundance
CN(C)CCc1c[nH]c2ccc(C[C@H]3COC(=O)N3)cc12 [Zolmitriptan] | -0.9
COc1cc(O)c(C(=O)Nc2nc(C(=O)NCCN(C(C)C)C(C)C)cs2)cc1OC [Acotiamide hydrochloride] | 0.52
Cc1onc(-c2c(F)cccc2Cl)c1C(=O)N[C@@H]1C(=O)N2[C@@H]1SC(C)(C)[C@@H]2C(=O)O [Flucloxacillin sodium] | 0.16
COc1ccc(NS(=O)(=O)c2ccc(N)cc2)nn1 [Sulfamethoxypyridazine] | -0.73
COc1ccc(Cc2cnc(N)nc2N)cc1OC [Diaveridine] | -0.41
Cc1c(-c2ccc(O)cc2)n(Cc2ccc(OCCN3CCCCCC3)cc2)c2ccc(O)cc12 [Bazedoxifene HCl] | 0.03
CO/N=C(\C(=O)N[C@@H]1C(=O)N2C(C(=O)O)=C(CSc3nnnn3C)CS[C@H]12)c1csc(N)n1 [Cefmenoxime hydrochloride] | 0.37
CCN(CC)C(=O)N1CCN(C)CC1 [Diethylcarbamazine citrate] | 0.3
CCCN1CCCC[C@H]1C(=O)Nc1c(C)cccc1C [Ropivacaine HCl] | 0.42
COc1cc(N)c(Cl)cc1C(=O)NC1CCN(CCCOc2ccc(F)cc2)CC1OC (stereo not given) [Cisapride] | -0.54
Cc1cccc(C)c1NC(=O)C1CCCCN1C (stereo not given) [Mepivacaine] | -0.35
OC1(c2ccc(Cl)c(C(F)(F)F)c2)CCN(CCCC(c2ccc(F)cc2)c2ccc(F)cc2)CC1 [Penfluridol] | 0.13
COC(=O)C1=C(C)NC(C)=C(C(=O)OCC(C)C)C1c1ccccc1[N+](=O)[O-] (stereo not given) [Nisoldipine] | -0.62
O=c1[nH]c(=O)n([C@H]2C[C@H](O)[C@@H](CO)O2)cc1I [Idoxuridine] | -0.03
O=C(O)c1cc(/N=N/c2ccc(O)c(C(=O)O)c2)ccc1O [Olsalazine Sodium] | -0.37
CC1(C)S[C@@H]2[C@H](NC(=O)[C@H](N)c3ccccc3)C(=O)N2[C@H]1C(=O)OCOC(=O)[C@@H]1N2C(=O)C[C@H]2S(=O)(=O)C1(C)C [Sultamicillin Tosylate] | -0.03
Nc1ccc(S(=O)(=O)Nc2cnc3ccccc3n2)cc1 [Sulfaquinoxaline sodium] | 0.22
CN1CCCN=C1/C=C/c1cccc(O)c1 [Oxantel Pamoate] | -0.45
CCOC(=O)CCC(=O)O[C@H]1[C@H](O[C@@H]2[C@@H](C)[C@H](O[C@H]3C[C@@](C)(OC)[C@@H](O)[C@H](C)O3)[C@@H](C)C(=O)O[C@H](CC)[C@@](C)(O)[C@H](O)[C@@H](C)C(=O)[C@H](C)C[C@@]2(C)O)O[C@H](C)C[C@@H]1N(C)C [Erythromycin Ethylsuccinate] | 0.76
CNCCC(Oc1ccc(C(F)(F)F)cc1)c1ccccc1 (stereo not given) [Fluoxetine HCl] | 0.51
